Most compounds without a hit are left out; they make up all but 1.6% or so of the library.
PrPC surface inh: reduces human prion protein on the cell surface; cell surface PrPC, TR-FRET read-out; inhibition, % at 13.8 µM; P04156; hit rate 0.43% among 370,000; in the data active means inhibition above about 24%
SSB-PriA inh: inhibitors of Klebsiella pneumoniae PriA binding to SSB C-terminal tail; AlphaScreen SSBct-PriA binding, biotinylated peptide; inhibition, % at 33 µM; hit rate 0.6% among 430,000; in the data active means inhibition mostly above about 37%, no sharp cut-off; inactive means mostly below about 20%
PrP UTR inh: inhibition of PrP 5' UTR reporter expression; inhibition, % (test concentration not listed); hit rate 0.35% among 340,000; AID 488862; cell-based PrP 5' UTR mRNA reporter, plate reader; in the data active means inhibition above about 52%
Vc quorum ag: quorum light induction in luxS cqsA deficient V. cholerae | V. cholerae BH1578 lux reporter, luminescence, 6 h | activation, % at 18.7 µM | hit rate 0.16% among 350,000 | AID 588436; in the data active means activation mostly above about 9.7%, no sharp cut-off; inconclusive means no clear call, values can overlap the other calls; inactive means mostly below about 3.7%
SARS 3CLpro inh: SARS-CoV 3CLpro protease inhibition | P0C6X7 | recombinant SARS-CoV 3CLpro, quenched FRET peptide cleavage | inhibition, % at 6 µM | hit rate 0.14% among 290,000 | AID 1706; in the data active means inhibition above about 12%
PfHsp40 yeast: compounds rescuing yeast from Plasmodium falciparum HSP40 toxicity; hit rate 0.68% among 340,000; S. cerevisiae expressing PfHsp40, growth rescue, ATP luminescence; growth rescue, % at 12.5 µM; in the data active means growth rescue above about 28%, passing the limit was not always enough; inconclusive means no clear call, values can overlap the other calls;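 further: yeast W303a lacking pdr1 and pdr3 grown in galactose medium; growth measured after three days at 30 °C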
Hits are given with their value; 0 = inactive; ? = inconclusive; - = not tested or not shown; + = active, no number.

SMILES	PrPC surface inh	SSB-PriA inh	PrP UTR inh	Vc quorum ag	SARS 3CLpro inh	PfHsp40 yeast
Cc1cc(C(=O)Nc2nc(-c3ccccn3)cs2)no1	-	75	-	-	-	-
C=CCN=c1scc(-c2ccc(C)cc2)n1/N=C/c1ccccn1	-	+	-	-	-	-
COCCN=c1scc(-c2cc(OC)ccc2OC)n1/N=C/c1c[nH]c2ccccc12	0	-	0	0	0	0
CCCCC(=O)NC(c1ccc(Cl)cc1Cl)c1ccc2cccnc2c1O (configuration not stated)	0	0	0	0	0	0
Cc1c(N=Nc2c(O)[nH]c(=S)[nH]c2=O)c(=O)n(-c2ccccc2)n1C	0	53.1	0	0	0	0
Cc1ccccc1C(=O)NCC1CCN(Cc2ccccc2)CC1	-	0	-	-	-	-
COc1ccc2cc(C[C@@H]3CC[C@@H](CNC(N)=O)O3)ccc2c1	0	0	0	0	-	38
COc1cc2c(c(OC)c1OC)-c1ccc(O)c(=O)cc1[C@@H](N)CC2	0	0	0	0	-	352
CSc1ccc(C(O)CNC(=O)N2CCNC2=O)cc1 (configuration not stated)	-	0	-	-	-	-
O=C(Cc1ccc2c(c1)OCO2)N(Cc1ccccn1)c1nc2c(C(F)(F)F)cccc2s1	-	0	-	-	-	-
Oc1ccc(Br)cc1-c1nc2cnccn2c1NC1CCCCC1	0	0	0	0	0	94
Cc1nn(-c2ccc(Nc3ccc(NC(=O)c4cccc(F)c4)cc3)nn2)c(C)c1C	-	0	-	-	-	-
O=C(CSc1cccc2cccnc12)Nc1cc(C(=O)O)cc(C(=O)O)c1	0	75	0	0	0	0
Cc1cc(CCNS(=O)(=O)Cc2cccc(F)c2)on1	-	0	-	-	-	-
NCC(=O)Nn1cnnc1CN	-	98.0	-	-	-	-
COc1ccc(N(C(C)C(=O)N2CCC(Cc3ccccc3)CC2)S(C)(=O)=O)cc1 (configuration not stated)	0	55	0	0	0	0
COCC(=O)N1CCCc2ccc(NS(=O)(=O)CC34CCC(CC3=O)C4(C)C)cc21 (configuration not stated)	-	36.0	-	-	-	-
O=C(CSCc1ccccc1)NCC(O)Cn1ccccc1=O (configuration not stated)	-	0	-	-	-	-
O=C(NC1CCN(c2ccccn2)C1)c1cncc(Br)c1 (configuration not stated)	-	0	-	-	-	-
c1ccc(Nc2nc(-c3ccccn3)cs2)nc1	-	150.5	-	-	-	-
CCCCCCc1ccc(O)c2ncccc12	-	0	-	-	-	-
CC1CCC(=NNc2ccc(C(F)(F)F)cc2[N+](=O)[O-])CC1 (configuration not stated)	0	72.8	0	0	0	0
O=[N+]([O-])c1cccnc1Sc1ccc(F)cc1	0	42.4	-	0	-	-
COc1ccc(Nc2oc(COc3ccc(OC)cc3)nc2C#N)cc1	0	0	0	0	0	0
Cc1ccc(OCC(=O)N2C3CCC2CC(S(=O)(=O)c2ccccc2)C3)cc1 (configuration not stated)	-	79.0	-	-	-	-
SMILES	PrPC surface inh	SSB-PriA inh	PrP UTR inh	Vc quorum ag	SARS 3CLpro inh	PfHsp40 yeast
CCOC(=O)c1sc(NC(=O)c2ccc(S(=O)(=O)N3CCCCC3)cc2)nc1-c1ccccc1	0	0	0	0	0	0
O=C(Nc1nc(C(=O)Nc2cccc(Cl)c2)co1)c1ccncc1	-	0	-	-	-	-
Oc1cc(-c2ccncc2)cc2cccnc12	0	55.4	0	0	-	0
O=C(CSc1ncc(-c2ccc(Cl)c(Cl)c2)n1-c1ccc(OC(F)F)cc1)N1CCCC1	-	38	-	-	-	-
Cc1ccc2cccc(C(=O)N3CCc4ncncc4C3)c2n1	-	0	-	-	-	-
Cc1ccc(Nc2c(-c3ccc(N4CCOCC4)cc3)nc3ncccn23)cc1C	0	0	0	0	0	0
S=c1[nH]nc(-c2ccccn2)n1N=Cc1cccs1	-	57.6	-	-	-	-
COCCNC(=O)C(=O)NCc1ccsc1	-	0	-	-	-	-
Cc1cc(NC(c2ccc(Cl)cc2)c2ccc3cccnc3c2O)no1 (configuration not stated)	0	0	0	0	0	44.0
O=C(CNC(=O)c1ccccc1)OCc1cccc(Br)c1	0	0	0	0	0	0
O=C(NCC1CCN(c2cnccn2)CC1)C(=O)Nc1ccccc1Cl	-	0	-	-	-	-
CCCCCCCCCCn1c2c(c(=N)c3c1CCC3)CCC2	48	0	0	0	0	291
O=C(O)c1ccc(C=NNC(=O)c2cccc3ccccc23)cc1	0	0	0	0	-	0
CC(N)C(=O)Nc1nc(-c2ccccn2)cs1 (configuration not stated)	-	0	-	-	-	-
Cc1ccc2sc(N(CCCN(C)C)C(=O)c3ccc(S(=O)(=O)N4CCc5ccccc5C4)cc3)nc2c1C	0	0	0	0	-	79
O=C(CN1CCN(C(=O)CNC(=O)c2ccc3c(c2)OCO3)CC1)Nc1ccc(F)cc1	0	53.1	0	0	-	0
Cc1nn(CCC(=O)N2CCN(S(=O)(=O)c3ccc(Cl)cc3)CC2)c(C)c1Br	-	0	-	-	-	-
COCC(C)(O)CNC(=O)CCc1cccc(Cl)c1 (configuration not stated)	-	0	-	-	-	-
CCOc1ccccc1NC(=O)c1cc(=O)c(OC)co1	-	0	-	-	-	-
Nc1cc(O)c2ncccc2c1	-	140.0	-	-	-	-
O=C(Nc1ccc2c(c1)OCO2)c1oc2ccccc2c1NC(=O)C(c1ccccc1)c1ccccc1	-	0	-	-	-	-
O=C(Nc1nnc(Cc2cccs2)o1)c1ccc2ncsc2c1	-	71.0	-	-	-	-
O=c1cccnn1CCCNS(=O)(=O)c1ccc(F)c(Cl)c1	-	0	-	-	-	-
O=C(CSc1ccccn1)Nc1cccc([N+](=O)[O-])c1	0	0	0	0	0	0
Cc1cc(S(=O)(=O)N2CCc3ccccc32)ccc1F	-	0	-	-	-	-
SMILES	PrPC surface inh	SSB-PriA inh	PrP UTR inh	Vc quorum ag	SARS 3CLpro inh	PfHsp40 yeast
COC(=O)C1=CN(c2cccc(C)c2)C=C(C(=O)OC)C1c1cc(OC)c(O)c([N+](=O)[O-])c1	0	53.1	0	0	0	0
O=C(CSc1ccc(-c2ccccn2)nn1)Nc1cccc(F)c1	0	55	0	0	0	?
Brc1ccc(C2=NN=C(c3ccccc3)SC2)cc1	-	0	-	-	-	-
CCc1nnc(C2CCN(C(=O)NC(C)(C)C)CC2)s1	-	0	-	-	-	-
O=P(Nc1ccccc1)(Nc1ccccc1)c1ccccc1	0	0	0	0	-	43
NC(=O)c1ccc(NC(=O)Cn2c(=O)n(Cc3cccs3)c(=O)c3ncccc32)cc1	-	0	-	-	-	-
Cc1cc(C)c(C(=O)CC(=O)c2cccnc2)c(C)c1	0	0	0	0	-	286
COc1ccccc1C(=O)NNC(=S)NC(=O)c1ccco1	0	0	0	0	0	71
O=C(/C=C/c1ccc([N+](=O)[O-])cc1)NCc1cccnc1	0	0	0	0	0	0
Cn1nc(N)c2c1N=P(N1CCOCC1)(N1CCOCC1)N=C2c1ccccc1	0	0	0	0	0	0
CCc1ccc(NSc2ccccc2[N+](=O)[O-])cc1	0	65	0	0	0	46

Screens deposited in PubChem BioAssay by several laboratories.
